# Inconclusive results are not listed. Calls of active or inactive are those of the source. Calls come from the whole dose curve; as a rule, active = well fitted inhibition curve with a large enough effect; inconclusive = small, poorly fitted or top-dose-only effect; inactive = flat fitted curve, though single readings scatter. Bridge positions count the residues as written; N and C are the ends. Square brackets hold non-standard residues; d marks the D form. Peptide text beside a SMILES is read from it. * marks the point of attachment. Ileψ(thiazoline)Cys = CC[C@H](C)[C@H](N)C1=N[C@H](C(=O)*)CS1; d(aIle) = CC[C@H](C)[C@@H](N)C(=O)O; dOrn = NCCC[C@@H](N)C(=O)O
# System: HB3
# Test: qHTS profiling for inhibitors of Plasmodium falciparum proliferation (AID 504749); note: nearly all actives have a fitted effect of over 60% in size;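 for activity, negative = inhibition: 0% = DMSO vehicle and full inhibition = artemisinin control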
# Conditions: P. falciparum in erythrocytes, SYBR Green DNA, 72 h; series mostly up to 12.8 µM; activity, negative = inhibition: at the top concentration
# Procedure, shortened: (§1)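 P. falciparum-infected erythrocytes (0.3% parasitemia, 2.5% hematocrit) incubated with compound 72 h at 37 C, 5% CO2. Parasite DNA detected by SYBR Green after lysis, overnight at room temperature; normalised to 0.29 uM artemisinin and DMSO.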
# Potency is the fitted concentration of half-maximal effect.
Structure (SMILES),"activity, negative = inhibition",Potency
CCN(CC)CCOC(=O)[C@@H](Cc1cccc2ccccc12)C[C@@H]1CCCO1,16.4% (inactive),
Clc1ccc([C@H](Cn2ccnc2)OCc2c(Cl)cccc2Cl)c(Cl)c1,,3980 nM (active)
C[C@@H](CNC1CCCCC1)OC(=O)c1ccccc1,,3980 nM (active)
CC[C@H](CO)NCCN[C@@H](CC)CO,-6.19% (inactive),

# System: ICS
# Test: as above
# Conditions: P. falciparum in erythrocytes, SYBR Green DNA, 72 h; series mostly up to 12.8 µM; activity, negative = inhibition: at the top concentration
# Procedure, shortened: as §1
Structure (SMILES),"activity, negative = inhibition",Potency
CN1CCO[C@H](c2ccccc2)c2ccccc2C1,-25.6% (inactive),
C[C@H](CCC(=O)O)[C@H]1CC[C@@H]2[C@@H]3[C@@H](O)C[C@H]4C[C@@H](O)CC[C@@]4(C)[C@H]3CC[C@@]21C,2.62% (inactive),
CN(C/C=C\c1ccccc1)Cc1cccc2ccccc12,,11200 nM (active)
CCC(=O)OCC(=O)[C@@]1(OC(=O)CC)[C@H](C)C[C@@H]2[C@@H]3[C@H]([C@@H](O)C[C@@]21C)[C@]1(C)C=CC(=O)C=C1C[C@@H]3Cl,,1120 nM (active)
C[C@H](C(=O)O)c1cccc(Oc2ccccc2)c1,-1.44% (inactive),
CC1(C)[C@@H](OC(=O)CCC(=O)O)CC[C@@]2(C)[C@H]1CC[C@@]1(C)[C@H]2C(=O)C=C2[C@H]3C[C@](C)(C(=O)O)CC[C@]3(C)CC[C@@]21C,17.2% (inactive),
CCOC(=O)O[C@@H](C)OC(=O)[C@@H]1N2C(=O)[C@@H](NC(=O)[C@@H](N)c3ccccc3)[C@H]2SC1(C)C,15.1% (inactive),
Cc1ccsc1/C=C\C1=NCCCN1C,-5.11% (inactive),
Cc1cccc(CN2CCN([C@@H](c3ccccc3)c3ccc(Cl)cc3)CC2)c1,,2820 nM (active)
C#C[C@]1(O)CC[C@@H]2[C@H]3CCC4=CCCC[C@@H]4[C@@H]3CC[C@@]21C,6.56% (inactive),
CC[C@H](C)[C@H](N)C1=N[C@H](C(=O)N[C@@H](CC(C)C)C(=O)N[C@@H](CCC(=O)O)C(=O)N[C@@H](C(=O)N[C@H]2CCCCNC(=O)[C@@H](CC(N)=O)NC(=O)[C@@H](CC(=O)O)NC(=O)[C@@H](Cc3cnc[nH]3)NC(=O)[C@@H](Cc3ccccc3)NC(=O)[C@@H]([C@@H](C)CC)NC(=O)[C@@H](CCCN)NC2=O)[C@@H](C)CC)CS1 ({Ileψ(thiazoline)Cys}-LE[d(aIle)]K[dOrn][d(aIle)][dF][dH][dD][dN]; lactam 4-C),2.56% (inactive),
CCN(CC)CCOC(=O)[C@@H](Cc1cccc2ccccc12)C[C@@H]1CCCO1,-25.3% (inactive),
Clc1ccc([C@H](Cn2ccnc2)OCc2c(Cl)cccc2Cl)c(Cl)c1,,1580 nM (active)
C[C@@H](CNC1CCCCC1)OC(=O)c1ccccc1,,1780 nM (active)
CC[C@H](CO)NCCN[C@@H](CC)CO,-4.5% (inactive),

# System: JCK
# Test: as above
# Conditions: P. falciparum in erythrocytes, SYBR Green DNA, 72 h; series mostly up to 12.8 µM; activity, negative = inhibition: at the top concentration
# Procedure, shortened: as §1
row,Structure (SMILES),"activity, negative = inhibition"
1,CN1CCO[C@H](c2ccccc2)c2ccccc2C1,-16.9% (inactive)
2,C[C@H](CCC(=O)O)[C@H]1CC[C@@H]2[C@@H]3[C@@H](O)C[C@H]4C[C@@H](O)CC[C@@]4(C)[C@H]3CC[C@@]21C,8.29% (inactive)
3,CN(C/C=C\c1ccccc1)Cc1cccc2ccccc12,-4.83% [at 28.7 µM] (inactive)
4,CCN(CCCCOC(=O)c1ccc(OC)c(OC)c1)[C@@H](C)Cc1ccc(OC)cc1,-7.88% (inactive)
5,C[C@H](C(=O)O)c1cccc(Oc2ccccc2)c1,10.4% (inactive)
6,CC1(C)[C@@H](OC(=O)CCC(=O)O)CC[C@@]2(C)[C@H]1CC[C@@]1(C)[C@H]2C(=O)C=C2[C@H]3C[C@](C)(C(=O)O)CC[C@]3(C)CC[C@@]21C,12% (inactive)
7,CCOC(=O)O[C@@H](C)OC(=O)[C@@H]1N2C(=O)[C@@H](NC(=O)[C@@H](N)c3ccccc3)[C@H]2SC1(C)C,7.74% (inactive)
8,Cc1ccsc1/C=C\C1=NCCCN1C,-1.75% (inactive)
9,Cc1cccc(CN2CCN([C@@H](c3ccccc3)c3ccc(Cl)cc3)CC2)c1,25.8% (inactive)
10,C#C[C@]1(O)CC[C@@H]2[C@H]3CCC4=CCCC[C@@H]4[C@@H]3CC[C@@]21C,-2.72% (inactive)
11,CC[C@H](C)[C@H](N)C1=N[C@H](C(=O)N[C@@H](CC(C)C)C(=O)N[C@@H](CCC(=O)O)C(=O)N[C@@H](C(=O)N[C@H]2CCCCNC(=O)[C@@H](CC(N)=O)NC(=O)[C@@H](CC(=O)O)NC(=O)[C@@H](Cc3cnc[nH]3)NC(=O)[C@@H](Cc3ccccc3)NC(=O)[C@@H]([C@@H](C)CC)NC(=O)[C@@H](CCCN)NC2=O)[C@@H](C)CC)CS1 ({Ileψ(thiazoline)Cys}-LE[d(aIle)]K[dOrn][d(aIle)][dF][dH][dD][dN]; lactam 4-C),-5.56% (inactive)
12,O=C(O)COCCN1CCN([C@@H](c2ccccc2)c2ccc(Cl)cc2)CC1,26.4% (inactive)
13,CCN(CC)CCOC(=O)[C@@H](Cc1cccc2ccccc12)C[C@@H]1CCCO1,-21.5% (inactive)
14,CC[C@H](CO)NCCN[C@@H](CC)CO,-3.63% (inactive)

# System: N140
# Test: as above
# Conditions: P. falciparum in erythrocytes, SYBR Green DNA, 72 h; series mostly up to 12.8 µM; activity, negative = inhibition: at the top concentration
# Procedure, shortened: as §1
Structure (SMILES),"activity, negative = inhibition",Potency
C[C@H](CCC(=O)O)[C@H]1CC[C@@H]2[C@@H]3[C@@H](O)C[C@H]4C[C@@H](O)CC[C@@]4(C)[C@H]3CC[C@@]21C,-15.6% (inactive),
CN(C/C=C\c1ccccc1)Cc1cccc2ccccc12,-13.1% [at 28.7 µM] (inactive),
CCN(CCCCOC(=O)c1ccc(OC)c(OC)c1)[C@@H](C)Cc1ccc(OC)cc1,-15.1% (inactive),
C[C@H](C(=O)O)c1cccc(Oc2ccccc2)c1,-0.691% (inactive),
CC1(C)[C@@H](OC(=O)CCC(=O)O)CC[C@@]2(C)[C@H]1CC[C@@]1(C)[C@H]2C(=O)C=C2[C@H]3C[C@](C)(C(=O)O)CC[C@]3(C)CC[C@@]21C,7.56% (inactive),
CCOC(=O)O[C@@H](C)OC(=O)[C@@H]1N2C(=O)[C@@H](NC(=O)[C@@H](N)c3ccccc3)[C@H]2SC1(C)C,10.8% (inactive),
Cc1ccsc1/C=C\C1=NCCCN1C,10.6% (inactive),
C#C[C@]1(O)CC[C@@H]2[C@H]3CCC4=CCCC[C@@H]4[C@@H]3CC[C@@]21C,8.6% (inactive),
CC[C@H](C)[C@H](N)C1=N[C@H](C(=O)N[C@@H](CC(C)C)C(=O)N[C@@H](CCC(=O)O)C(=O)N[C@@H](C(=O)N[C@H]2CCCCNC(=O)[C@@H](CC(N)=O)NC(=O)[C@@H](CC(=O)O)NC(=O)[C@@H](Cc3cnc[nH]3)NC(=O)[C@@H](Cc3ccccc3)NC(=O)[C@@H]([C@@H](C)CC)NC(=O)[C@@H](CCCN)NC2=O)[C@@H](C)CC)CS1 ({Ileψ(thiazoline)Cys}-LE[d(aIle)]K[dOrn][d(aIle)][dF][dH][dD][dN]; lactam 4-C),3.12% (inactive),
O=C(O)COCCN1CCN([C@@H](c2ccccc2)c2ccc(Cl)cc2)CC1,-14.7% (inactive),
CCN(CC)CCOC(=O)[C@@H](Cc1cccc2ccccc12)C[C@@H]1CCCO1,-14.8% (inactive),
Clc1ccc([C@H](Cn2ccnc2)OCc2c(Cl)cccc2Cl)c(Cl)c1,,3160 nM (active)
CC[C@H](CO)NCCN[C@@H](CC)CO,13.4% (inactive),

# Reference: PubChem BioAssay (NCATS)
